Results from PMC5540273 (PLoS ONE, 2017).

Legend:
Conditions in all cases: concentration: 1 μM, replicates: in singlicate; n = 1
[1] = system: SRPK2
[2] = system: SRPK3
[3] = system: STK16
[4] = system: STK33
[5] = system: STK35
[6] = system: STK36
[7] = system: STK39
[8] = system: SYK
[9] = system: SgK110
[10] = system: T1, TAK1
T1 construct: gene MAP3K7

[11] = system: TAOK1
[12] = system: TAOK2
[13] = system: TAOK3
[14] = system: TBK1
[15] = system: TEC
[16] = system: TESK1
[17] = system: TGFBR1
[18] = system: TGFBR2
[19] = system: TIE1
[20] = system: T2, TIE2
T2 construct: gene TEK
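Note: KINOMEscan kinase panel screen.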

Compound	%Inh [1] [%]	%Inh [2] [%]	%Inh [3] [%]	%Inh [4] [%]	%Inh [5] [%]	%Inh [6] [%]	%Inh [7] [%]	%Inh [8] [%]	%Inh [9] [%]	%Inh [10] [%]	%Inh [11] [%]	%Inh [12] [%]	%Inh [13] [%]	%Inh [14] [%]	%Inh [15] [%]	%Inh [16] [%]	%Inh [17] [%]	%Inh [18] [%]	%Inh [19] [%]	%Inh [20] [%]
Cn1cncc1-c1cc2c(Nc3ccc(OCc4ccccc4)cc3)ncnc2cn1 [GW281179]	0	0	4	0	0	0	12	27	0	0	0	0	0	0	0	35	0	0	0	0
CC(=O)c1c(C)c2cnc(Nc3ccn(C)n3)nc2n(C2CCCC2)c1=O	0	0	55	0	5	0	0	0	0	11	0	0	0	0	0	4	0	0	0	0
Cc1c(Cn2c3ccccc3n3c(=O)cc(N4CCOCC4)nc23)cccc1C(F)(F)F [GSK2306394]	0	0	11	6	0	0	0	5	0	0	0	0	0	13	1	0	0	10	6	0
CC(C)c1ccc(O)cc1Nc1ccnc2ccc(C(F)(F)F)cc12 [GW482059]	0	16	0	19	0	0	0	23	0	0	0	0	4	0	0	0	0	15	13	0
O=c1cc(N2CCOCC2)nc2n(Cc3cccc(Cl)c3Cl)c3ccccc3n12 [GSK2299009]	0	15	31	18	14	0	0	50	0	0	0	0	0	22	20	17	0	0	24	5
COC(=O)c1cccc(NC(=O)NC2CCN(c3ccnc(Nc4ccc(F)cc4)n3)C2)c1 (stereo not drawn) [GSK1379725]	0	0	0	0	0	0	1	17	0	0	0	0	0	0	0	15	0	0	0	0
Cc1ccc(NC(=O)Nc2ccccc2)cc1-c1ccc(C(=O)Nc2ccncc2)cc1 [GSK1398471]	0	0	9	0	0	0	3	24	0	0	0	0	0	17	0	2	0	0	0	0
Cc1c(Cn2c(C)c(C)n3c(=O)cc(N4CCOCC4)nc23)cccc1C(F)(F)F [GSK2328680]	45	2	0	65	0	0	0	32	0	0	0	0	0	9	5	22	9	0	54	0
COc1ccc(Nc2nccc(NCCNC(=O)Nc3cc(C)ccc3C)n2)cc1 [GSK1379899]	0	10	0	0	0	0	0	24	0	0	0	0	1	0	16	7	0	0	0	0
COc1ccc(Nc2nccc(N3CCC(NC(=O)C(C)c4ccc(Cl)cc4)C3)n2)cc1 (stereo not drawn) [GSK1379735]	0	34	0	0	7	1	13	25	0	0	0	0	0	4	14	3	23	0	35	8
CN1c2ccc(-c3ccc(C(N)=O)cc3)cc2-c2[nH]ncc2S1(=O)=O	8	0	1	0	12	0	3	26	0	31	0	28	0	0	0	19	13	11	0	0
COc1cc2ncnc(Nc3cccc(Br)c3)c2cc1OC.Cl [GI230329]	40	0	0	0	0	0	5	13	17	0	0	0	0	7	0	31	1	0	0	0
COc1ccc(CSc2nnc(-c3ccc4nccn4c3)o2)cc1C(F)(F)F	0	16	3	2	16	10	0	0	0	33	22	13	0	10	21	12	14	12	22	0
Fc1ccc(-c2nc[nH]c2-c2ccncc2)cc1 [SB-217360]	0	3	14	1	0	0	0	33	15	0	0	40	7	48	0	0	37	53	0	3
CCc1ccc(-c2ccc3c(c2)-c2n[nH]cc2S(=O)(=O)N3C)cc1	14	0	0	0	15	0	0	19	0	0	0	27	0	0	0	15	0	0	0	20
